TMEM16A act – activates or potentiates the mouse TMEM16A chloride channel | B-score at 10 µM | HEK293 TMEM16A/YFP-H148Q/I152L, iodide quench fluorescence; active compounds read low | AID 623877 | Q8BHY3 | actives 0.3% (n = 340,000);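 active = fluorescence-ratio B-score plate-corrected deviation score at least 3 library SD below zero, with starting fluorescence score within 5 deviations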;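 also: channel opened by trigger with iodide after compound preincubation; score built on the fluorescence ratio of max minus min over baseline; more negative score means more quench and so TMEM16A activation or potentiation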
Target sequence (Q8BHY3 whole entry, looked up): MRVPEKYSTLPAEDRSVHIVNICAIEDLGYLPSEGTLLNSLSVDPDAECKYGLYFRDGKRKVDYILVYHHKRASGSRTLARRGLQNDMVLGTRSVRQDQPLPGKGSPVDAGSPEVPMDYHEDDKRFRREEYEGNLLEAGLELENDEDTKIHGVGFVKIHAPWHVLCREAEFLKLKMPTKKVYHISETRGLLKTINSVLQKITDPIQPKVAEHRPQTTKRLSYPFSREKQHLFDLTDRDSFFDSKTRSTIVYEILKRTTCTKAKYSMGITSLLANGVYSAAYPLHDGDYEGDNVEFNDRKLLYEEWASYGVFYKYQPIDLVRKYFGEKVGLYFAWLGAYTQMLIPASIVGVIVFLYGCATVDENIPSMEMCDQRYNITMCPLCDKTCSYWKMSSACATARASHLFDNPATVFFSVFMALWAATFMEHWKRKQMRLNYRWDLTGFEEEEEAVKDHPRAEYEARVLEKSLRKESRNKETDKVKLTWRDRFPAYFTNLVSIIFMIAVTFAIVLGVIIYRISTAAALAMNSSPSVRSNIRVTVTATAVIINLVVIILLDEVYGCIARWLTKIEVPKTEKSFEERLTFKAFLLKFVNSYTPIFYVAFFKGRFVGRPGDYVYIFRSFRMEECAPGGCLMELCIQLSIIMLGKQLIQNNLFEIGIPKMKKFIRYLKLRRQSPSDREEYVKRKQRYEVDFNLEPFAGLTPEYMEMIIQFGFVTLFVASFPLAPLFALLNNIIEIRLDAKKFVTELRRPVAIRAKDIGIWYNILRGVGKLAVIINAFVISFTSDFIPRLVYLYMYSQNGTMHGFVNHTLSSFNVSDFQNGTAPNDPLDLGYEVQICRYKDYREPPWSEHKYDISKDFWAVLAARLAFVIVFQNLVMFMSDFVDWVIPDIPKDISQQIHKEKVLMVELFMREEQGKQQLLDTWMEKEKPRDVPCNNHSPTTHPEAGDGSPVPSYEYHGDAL
aSyn 5UTR inh – 5' untranslated region of α-synuclein, MLPCN primary screen; AID 1813; alpha-synuclein 5'UTR reporter, inhibitor activity; inhibition, % (tested at 7.5 µM); actives 0.82% (n = 300,000); in the data active = inhibition above about 60%; inconclusive = no clear call, values can overlap the other calls;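 also: H4 neuroglioblastoma cells stably carrying SNCA 5'UTR luciferase fusion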
KLF5 inhibitor – kruppel-like factor 5 inhibition; AID 1700; inhibition, % at 5 µM; actives 0.23% (n = 290,000); DLD-1 KLF5 promoter-luciferase reporter, luminescence;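 active = inhibition above a per-plate limit of that plate's mean compound inhibition plus 3 SD, cut at about 60% in these data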;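 also: higher means less KLF5 promoter-driven luciferase light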
ANO1 block – blocks the mouse calcium-activated chloride channel TMEM16A; normalized B-score (activity score, 25-100; higher = stronger inhibition) at 10 µM; HEK293 TMEM16A/YFP iodide influx fluorescence, ionomycin; actives 1.2% (n = 310,000); AID 588511; Q8BHY3;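 active = ratio plate-corrected score three or more library SD toward inhibition, starting fluorescence score within five deviations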;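 also: score derived from kinetic fluorescence span divided by baseline fluorescence per well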
697 NFkB inh – inhibitors of the PMA/ionomycin-induced NF-kB reporter in 697 B cells; 697 B-cell NF-kB luciferase reporter, 16 h; inhibition, % at 4 µM; actives 0.33% (n = 330,000); in the data active = inhibition above about 35%
Jurkat NFkB inh – lowers PMA/ionomycin-induced NF-kB signal in Jurkat cells | PMA/ionomycin-induced NF-kB luciferase reporter, luminescence | inhibition, % at 4 µM | actives 0.53% (n = 330,000) | AID 435003; in the data active = inhibition above about 50%
KLF5 confirm – confirmation of KLF5 inhibitors. inhibition, % at 4 µM. DLD-1 KLF5 promoter firefly luciferase reporter, luminescence. actives 79% (n = 610). shares compounds with KLF5 inhibitor;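 active = inhibition above a set limit taken from the earlier primary screen, cut at about 63% in these data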
IEC-6 tox trip – kills rat IEC-6 cells in KLF5 counter-screen | inhibition, % at 4 µM | IEC-6 rat intestinal cells, viability luminescence | actives 56% (n = 610) | shares compounds with KLF5 inhibitor; in the data active = inhibition above about 23%;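 also: cells exposed to compounds for 48 hours before viability read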
Numbers stand for hits; n = inactive; u = inconclusive; x = no result shown. Most compounds without a hit are left out; they make up all but 2.5% or so of the library.

SMILES	TMEM16A act	aSyn 5UTR inh	KLF5 inhibitor	ANO1 block	697 NFkB inh	Jurkat NFkB inh	KLF5 confirm	IEC-6 tox trip
COc1cccc(/C=N/Nc2ncccc2[N+](=O)[O-])c1OC	n	91.6	81.4	n	n	n	n	22.6
Cc1nc(N/N=C/c2ccccn2)sc1C	x	x	79.1	n	x	x	78.2	n
O=C(O)c1ccc(N=Nc2c(O)ccc3ncccc23)cc1	n	n	86.8	n	n	n	n	n
COc1cccc(/C=N/Nc2ccnc(=O)[nH]2)c1O	n	n	80.8	n	n	n	n	n
O=C(Cc1n[nH]c(=O)c2ccccc12)OCC(=O)c1ccc2c(c1)OCCO2	n	80.4	77.0	n	n	n	65.4	71.5
Cn1c2ccccc2c2cc(C(=O)N3CCOCC3)sc21	n	n	65.7	n	n	n	n	n
CC(=O)c1ccc(Nc2cc(C)nc3c(C)cc(C)cc23)cc1	n	n	67.4	n	n	n	78.9	49.5
O=C(COC(=O)c1ccc(O)cc1O)NC(=O)NCc1ccccc1	n	x	x	x	n	n	x	x
Cc1cc(Br)cc(/C=N/NC(=O)c2ccc3c(c2)OCO3)c1O	n	n	70.5	n	n	n	n	n
CCN(CC)C(=O)c1sc(NC(=O)c2ccc(Br)o2)c(C(=O)OC)c1C	n	n	n	n	n	n	x	x
COc1ccccc1C1CC(=O)Oc2c(C(C)C)ccc(C)c21 (stereo unspecified)	n	x	x	x	n	x	x	x
COc1cccc(OC)c1NC(=O)Cc1nn(C)c(=O)c2ccccc12	n	n	n	n	n	n	x	x
COc1ccccc1NS(=O)(=O)c1cc(C(=O)NCc2ccncc2)ccc1C	n	n	x	n	n	n	x	x
NC(=O)c1ncn([C@@H]2O[C@H](CO)[C@@H](O)[C@H]2O)c1O	n	n	n	n	n	n	x	x
C/C(=N\Nc1nncc2ccccc12)c1ccc(C(C)(C)C)cc1	n	n	n	n	n	n	x	x
CC1=NN(c2nc3ccccc3[nH]2)C(=O)C1Cc1ccccc1 (stereo unspecified)	n	n	62.7	n	n	n	80.8	n
Cc1cccc2[nH]c3c(N4CCC5(CC4)OCCO5)ncnc3c12	n	n	n	n	n	n	x	x
CN1CCN(c2ccc(-c3ccc4ccccc4n3)cc2)CC1	n	111.6	99.3	x	x	x	104.0	n
CC1CCN(Cc2c(C(=O)N/N=C/c3ccccc3O)nnn2-c2nonc2N)CC1	n	65.5	70.2	n	n	n	85.1	n
Cc1ccc(-c2cc(-c3ccccc3Cl)[nH]n2)c(O)c1	n	n	n	n	n	n	x	x
COc1ccccc1-c1c(C)nn2c(N3CCOCC3)cc(C)nc12	n	n	n	n	n	n	x	x
CCSc1nnc(-c2ccc(OC)cc2)o1	n	n	n	n	n	n	x	x
COc1ccc(OC)c(CCNC(=O)C(C)n2nc(C)c3c(C)n(-c4ccccc4)nc3c2=O)c1 (stereo unspecified)	n	n	n	n	n	n	x	x
Cc1ccc(O)c(-c2cc(-c3cccc(Br)c3)n[nH]2)c1	n	n	n	n	n	n	x	x
Cc1cccc(Oc2coc3cc(O)ccc3c2=O)c1	n	n	n	n	n	n	x	x
SMILES	TMEM16A act	aSyn 5UTR inh	KLF5 inhibitor	ANO1 block	697 NFkB inh	Jurkat NFkB inh	KLF5 confirm	IEC-6 tox trip
COC(=O)c1c(N)sc(C(=O)NCCc2ccccc2)c1C	n	104.9	92.9	n	n	n	84.7	n
O=C(Nc1ccc(Cl)cn1)c1cccc2c(Br)cccc12	n	n	62.4	n	n	n	n	n
Cc1cc(C(=O)Nc2ccc(Cl)cc2)c(C)n1-c1ccccc1	n	86.6	74.0	n	n	n	87.3	n
Cc1ccc(NC(=O)c2cc(C)n(-c3cccc(C)c3)c2C)cc1	n	n	77.5	n	n	n	88.6	n
CCCCCCCC[n+]1cccc2c3ccccc3ccc21	n	n	81.9	100	n	n	92.7	43.4
O=C(N/N=C/c1ccccc1O)c1ccc2c(c1)OCO2	n	n	71.9	n	n	n	n	n
CCOc1ccccc1NC(=O)N1CCc2ccccc2C1	n	n	n	n	n	n	x	x
CC1(C)N=C(c2ccccc2)C(c2ccccc2)=N1	n	x	x	x	x	x	x	x
COc1ccc(CNC(=O)c2cccnc2)cc1	n	n	n	n	n	n	x	x
O=C(NCCCCc1ccccc1)c1ccc(F)cc1	n	n	x	n	n	n	x	x
COc1cc(NC(=O)C2=COCCO2)c(OC)cc1Cl	n	n	x	n	n	n	x	x
NS(=O)(=O)c1ccc(NC(=S)N2CCC(Cc3ccccc3)CC2)cc1	n	n	n	n	n	n	x	x
NC(=NC(=O)c1ccccc1)N1CCN(C(c2ccccc2)c2ccccc2)CC1	n	n	n	n	n	n	x	x
O=c1nccc(N/N=C/c2ccccc2O)[nH]1	n	n	87.6	n	n	n	n	n
CCOC(=O)N1CCN(c2c(NCc3ccc(Cl)cc3)c(=O)c2=O)CC1	n	n	n	n	n	n	x	x
Cc1ccc2nc(NC(=O)[C@H](C)N3C(=O)C4CC=CCC4C3=O)sc2c1 (stereo partly specified)	n	62.8	73.6	n	n	n	n	n
COc1ccc2c(c1)C=C([C@@H]1C[C@H]3CN(c4ccccc4)C(=O)[C@]34CCCN14)CO2	n	n	74.6	n	n	n	n	n
CCCCCCCCCC[n+]1cccc2c3ccccc3ccc21	n	n	95.5	x	x	x	65.5	38.3
COc1ccc(NS(=O)(=O)c2cc(C)ccc2NC(=O)c2cc(C)oc2C)cc1	n	103.5	62.5	n	n	n	81.0	62.1
Cc1ccc(-n2c(-c3ccc(Br)cc3)c[n+]3c2CCc2ccc4cccnc4c2-3)cc1	n	85.9	68.6	100	x	x	111.5	50.4
COc1cccc(/C=N/NC(=O)c2cc3c(OC)ccc(OC)c3[nH]2)c1O	n	n	87.8	n	n	n	72.2	n
CC1CCc2c(nc3ncnn3c2NCCc2ccccc2F)C1 (stereo unspecified)	n	n	n	n	n	n	x	x
CCOC(=O)CSc1nc2c(sc(=S)n2-c2ccc(OCC)cc2)c(=O)[nH]1	n	n	n	n	n	n	x	x
COc1cccc(/C=N/Nc2ccc([N+](=O)[O-])cn2)c1O	n	102.1	85.1	n	n	n	71.7	n
O=C(Nc1nc2cc3c(cc2s1)OCCO3)C1=COCCO1	n	99.0	95.6	n	n	n	92.4	n
